The record followed here is PubChem BioAssay (EPA / NIEHS).

By AC50 is commonly meant the midpoint of the concentration-response curve, whichever way the signal moves.

Each structure is given as a SMILES string. Inconclusive results are not listed. Activity calls are given as the source filed them. Rule for the calls: active = hit-call score of the fitted dose curve at least 0.9, where 1 is the maximum; inconclusive = response in the unintended direction; inactive = score below 0.9.

Chain of Bile acid receptor (Homo sapiens) (Q96RI1 whole entry, looked up): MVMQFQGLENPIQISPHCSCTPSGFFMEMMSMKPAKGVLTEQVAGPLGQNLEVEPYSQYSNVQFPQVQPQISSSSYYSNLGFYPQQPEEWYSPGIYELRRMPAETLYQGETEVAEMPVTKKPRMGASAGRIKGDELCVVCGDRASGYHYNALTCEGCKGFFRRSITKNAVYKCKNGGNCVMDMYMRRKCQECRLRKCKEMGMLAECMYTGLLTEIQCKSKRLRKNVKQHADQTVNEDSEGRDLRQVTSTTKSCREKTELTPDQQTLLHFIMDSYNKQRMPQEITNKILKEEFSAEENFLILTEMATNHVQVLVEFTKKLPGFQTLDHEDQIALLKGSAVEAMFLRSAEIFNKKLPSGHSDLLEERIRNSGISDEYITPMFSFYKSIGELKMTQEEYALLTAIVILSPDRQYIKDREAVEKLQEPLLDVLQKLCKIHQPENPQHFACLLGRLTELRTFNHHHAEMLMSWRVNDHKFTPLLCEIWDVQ

The target of one assay is Bile acid receptor (Homo sapiens) (UniProt Q96RI1). Briefly: NVS_NR_hFXR_Antagonist: NovaScreen (NVS) Nuclear Receptor Binding Assay for human Farnesoid X Receptor Antagonism (FXR) (AID 2283350). The essentials:
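Cell-free TR-FRET ligand-binding read-out on human FXR (NR1H4) in antagonist mode, measured 1 h after dosing. Primary screen in duplicate at 25 uM, actives retested in concentration series; signal loss scored versus DMSO.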
Regarding `CC[C@H](C)C(=O)O[C@H]1C[C@@H](C)C=C2C=C[C@H](C)[C@H](CC[C@@H]3C[C@@H](O)CC(=O)O3)[C@H]21`, the AC50 was 31.5 µM (active).
Regarding `CC(C)=CCC/C(C)=C\CO`, the outcome was inactive.
For `COc1cccc(-c2ccc(/C=C\CN3CCCCCC3)cc2Cl)c1`, the result was inactive.
On to `COC(=O)c1c(Cl)c(Cl)c(C(=O)OC)c(Cl)c1Cl`, for which the call was inactive.
Regarding `CNS(=O)(=O)c1cc(C(=O)N2CCC(CCN3C4CCC3CC(n3c(C)nc5ccccc53)C4)(c3cccc(F)c3)CC2)c(Cl)cc1F` (centres undefined), the AC50 is 8.21 µM (active).
As for `CC(C)c1cccc(C(C)C)c1N1C(=O)c2ccc(O)cc2C1=O`, the AC50 was 41.1 µM (active).

A further assay deals with Estrogen receptor (Homo sapiens) (UniProt P03372). As to the kind of experiment: OT_ER_ERaERa_0480: Odyssey Thera (OT) 8-hour HEK293T Protein-Complementation Assay for Estrogen Receptor-alpha/-alpha Homodimer (AID 2283351).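 Note: rise in fluorescence from reassembled reporter fragments on ERα LBD homodimer in nucleus or whole cell.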 The gist of the method: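 HEK293T cells stably expressing the human ERα ligand-binding domain (aa 310-547) as a homodimer PCA were dosed with compound for 8 h. Gain of fluorescence intensity versus DMSO vehicle was read by laser scanning cytometry.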
Chain of Estrogen receptor (Homo sapiens) (P03372 whole entry, looked up, the tested form may be a part): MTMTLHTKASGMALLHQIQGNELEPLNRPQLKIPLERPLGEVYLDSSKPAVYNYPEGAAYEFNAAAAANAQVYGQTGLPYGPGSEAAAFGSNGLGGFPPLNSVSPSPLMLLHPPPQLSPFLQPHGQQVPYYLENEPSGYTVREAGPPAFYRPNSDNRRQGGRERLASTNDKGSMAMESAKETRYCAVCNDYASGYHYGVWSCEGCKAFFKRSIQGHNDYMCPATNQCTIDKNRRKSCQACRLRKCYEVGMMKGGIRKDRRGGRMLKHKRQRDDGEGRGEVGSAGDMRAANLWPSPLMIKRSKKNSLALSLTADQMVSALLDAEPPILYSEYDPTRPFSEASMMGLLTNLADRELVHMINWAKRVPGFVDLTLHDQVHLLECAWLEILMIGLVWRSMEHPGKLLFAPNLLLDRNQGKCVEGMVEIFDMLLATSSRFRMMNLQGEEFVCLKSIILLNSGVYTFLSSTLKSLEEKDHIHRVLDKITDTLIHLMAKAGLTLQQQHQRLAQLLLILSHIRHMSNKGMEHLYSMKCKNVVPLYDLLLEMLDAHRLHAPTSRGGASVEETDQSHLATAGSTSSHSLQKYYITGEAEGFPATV
As to `CC[C@H](C)C(=O)O[C@H]1C[C@@H](C)C=C2C=C[C@H](C)[C@H](CC[C@@H]3C[C@@H](O)CC(=O)O3)[C@H]21`, the result was inactive.
Still for that read-out and setting: in the case of `CCCCCCCCO` it was “inactive”.
As for `COC(=O)CC(=O)OC`, the result was inactive.
With `Cc1ccc(S(=O)(=O)O)cc1C`, the molecule was classed as inactive.
The same measure, in the same setting: the same measure for `CC(C)=CCCC(C)CCO` (centres undefined): “inactive”; for `COc1ccc2sc(C(=O)Nc3nnn[nH]3)c(OC(C)C)c2c1`: “inactive”; for `C=CC(=C)CCC=C(C)C`: “inactive”.
On the same count and under the same terms, the same measure for `O=C(NS(=O)(=O)/C=C/c1ccccc1)c1ccc(F)cc1Cl`: “inactive”; for `CC[C@H]1CC[C@H](NCc2cc3c(cc2OC)[C@H]2C[C@H]2C(=O)N3C)[C@H](c2ccccc2)N1`: “inactive”; for `O=c1[nH]c2ccc(S(=O)CCN3CCC(Cc4ccc(F)cc4)CC3)cc2o1` (centres undefined): “inactive”.
In the case of `CC/C(=C\C(=N/O)C(N)=O)C(C)[N+](=O)[O-]` (centres undefined), the molecule was called inactive.
On to `CC(C)CCO`, for which the molecule was called inactive.
In the case of `Cn1c(=O)cc(Oc2ccc(F)cc2F)c2cnc(NCC(C)(C)O)nc21`, the AC50 is 24.4 µM (active).
